Assay outcomes: PubChem, National Center for Advancing Translational Sciences (NCATS)
A selection: hits, their analogues and other compounds. The true share with any hit is near 0.51%.
FMDV antiviral: shows antiviral activity against foot and mouth disease virus. AID 1745856. hit rate 0.23% among 120,000. FMDV antiviral cell assay, firefly luciferase signal. Potency, µM (doses to about 57.5 µM), for inactives: top-dose activity change, negative = inhibition, usual class: inhibitors; further: nearly all actives have a fitted effect of over 60% in size
FMDV RLuc: FMDV antiviral activity by Renilla signal; hit rate 0.32% among 120,000; FMDV replicon cells, Renilla luciferase signal; Potency, µM (highest dose often 57.5 µM), for the others: top-dose activity change, negative = inhibition, most hits filed as inhibitors; further: nearly all actives have a fitted effect of over 55% in size
Active calls of the source: *; u = inconclusive; ! = not confirmed by another sample; [ ] = another dose, or the depositor's remark. The call rests on the fitted dose curve. On the % scale 0 is the no-effect control and ±100 the full control effect; potency means the concentration at half of the fitted maximal effect.

SMILES	FMDV antiviral	FMDV RLuc
Oc1c(Br)cc(Cl)cc1Cc1cc(Cl)cc(Br)c1O	u	3.5µM*
CCc1noc(C(C)N2CCN(C(=O)Cc3ccc(C)cc3)CC2)n1 (configuration not stated)	-7%	-5%
CCc1ccccc1Nc1nc(-c2c(C)nc3sccn23)cs1	-25%	u
CC(C)CCn1c(C2CC(=O)N(Cc3ccc(F)cc3)C2)nc2ccccc21 (configuration not stated)	18µM*	18µM*
CC(=O)c1cccc(NC(=O)Nc2cccc(Br)c2)c1	11%	2%
CCOc1ccccc1Oc1ccc(CNC(=O)Nc2cccnc2)cn1	14%	-16%
COc1ccc(NC(=O)CSc2nc3nc(C)cc(C)n3n2)cc1	9%	-17%
CNC(=S)NNC(=O)c1ccc(Br)cc1	18%	1%
O=C(Nc1nc2c(s1)CCCCC2)c1ccc(Cl)cc1	-26%	10µM*
COc1ccc(CNC(=O)c2nc(-c3ccccc3)oc2C)cc1OC	u	18µM*
CCn1c2ccccc2c2cc(CNCC3CCNCC3)ccc21	u	28µM*
Cc1cc(C(=O)Cn2c(Cl)nc3c2c(=O)n(C)c(=O)n3C)c(C)n1CC(F)(F)F	22µM*	16µM*
Cc1ccc(-n2[nH]c(C)c(C3SCc4cc(C)c(C)cc4CS3)c2=O)cc1	17%	6%
Cc1cccc(OCCCn2cnc3c2c(=O)n(C)c(=O)n3C)c1	-8%	-20%
Nc1nccnc1C(=O)NCc1ccc(CN2CCCCC2)cc1	0%	0%
O=C(Nc1cccc2cccnc12)c1ccc(F)cc1	90%	-11%
CCN1CCN(c2ncnc3c2cnn3-c2cc(Cl)ccc2C)CC1	-11%	-12%
CC(C)=CC(=O)Nc1ccc(OC2CCCC2)cc1	0%	10%
OCc1cccc(Nc2nc(-c3ccncc3)nc3ccccc23)c1	41%	31%
COc1ccc(C(=O)Nc2nc3c(s2)CCCC3)cc1Cl	47%	u
Cc1ccc(-c2nc(SCC(=O)N3CCCC3c3ccc4c(c3)OCCO4)n[nH]2)cc1 (configuration not stated)	u	20µM*
O=C(Nc1nn[nH]n1)c1ccc(Cl)c(S(=O)(=O)N2CCOCC2)c1	0%	5%
COc1ccc(CNC(=O)c2nccnc2N)cc1OC	6%	9%
CCc1ccccc1NC(=O)NCc1ccc2c(c1)CCN2C(=O)c1ccccc1	-21%	-16%
CCOc1ccc2nc(SCC(=O)N3CCN(S(=O)(=O)c4ccccc4)C3C(C)C)[nH]c2c1 (configuration not stated)	25µM*	u
SMILES	FMDV antiviral	FMDV RLuc
O=C(NC1CCCCC1C(F)(F)F)c1ccc2ncsc2c1 (configuration not stated)	8.9µM*	144%
CC(/C=C/N(C)C)=C\C=[N+](C)C	8.9µM*	4µM*
CCc1c(C)sc2c1CCN(C(=O)Nc1ccc(F)c(Cl)c1)C2c1ccc(F)cc1 (configuration not stated)	35µM*	u
CCc1ccc(OCc2nnc(SCc3cc(=O)c4ccccc4[nH]3)n2CC)cc1	u	16µM*
CC(C)OCc1ccc(CNC(=O)CNC(=O)C2CCCC2)cc1	6%	29%
COC(=O)C1CN(Cc2ccc(OC)cc2)CCS(=O)(=O)N1Cc1ccc(Cl)cc1 (configuration not stated)	0%	0%
Nc1nccnc1C(=O)NCc1ccc(N2CCCCC2)nc1	u	5.6µM*
O=C(NC12CC3CC(CC(C3)C1)C2)c1ccc(-c2nc3ccccc3s2)s1	20µM*	20%
CCOc1cc(C)c(C(C)C)cc1S(=O)(=O)NC1CC(C)(C)NC(C)(C)C1	-8%	92%
Cc1c(O)ccc2c(CN3CCN(Cc4cccc(C(F)(F)F)c4)CC3)cc(=O)oc12	-45%	-38%
COC(=O)C1CN(Cc2ccc(OC)cc2)CCS(=O)(=O)N1Cc1ccc(C(F)(F)F)cc1 (configuration not stated)	32µM*	u
C=C(COC(C)=O)C1Cc2c(ccc3c2OC2COc4cc(OC)c(OC)cc4C2C3=O)O1 (configuration not stated)	u	0.2µM*
CCC(CC)C(=O)Nc1nnc(SCc2cc(=O)c3ccccc3[nH]2)s1	13µM*	8.9µM*
CCOc1ccc(S(=O)(=O)Nc2nc3ccccc3nc2Nc2ccc(F)cc2)cc1	3%	2%
CCN(CC(=O)Nc1ccc(NC(C)=O)cc1)C(=O)c1nn(-c2ccccc2)c2c1CCC2	21%	27%
Cc1cccc(Cn2c(=O)n(-c3ccccc3C)c(=O)c3c2c2cc(C)ccc2n3C)c1	-16%	-9%
Cc1nc2cc(F)ccc2cc1C(=O)NCc1ccc(C(=O)N2CCCC2)cc1	6.3µM*	2.5µM*
CCONC(=O)c1cc2cc(OC)cc(OC)c2[nH]1	18%	39%
O=C(CSc1nnnn1C1CC1)N1CCCC1c1ccc2c(c1)OCCO2 (configuration not stated)	4%	-5%
O=C(CN1CCS(=O)(=O)CC1)N1CCN(c2ccccn2)CC1	-2%	6%
Cc1nc(N2CCC(C(=O)Nc3cccc(Br)c3)CC2)c2c(C)c(C)oc2n1	18µM*	u
Cc1c(C)c2ccc(OCC(=O)NCCc3ccc(S(N)(=O)=O)cc3)cc2oc1=O	3%	0%
O=C(CCCCl)Nc1ncc(Cc2cccc(Cl)c2)s1	0%	12%
CC(C)c1cc(C(=O)N2CCCc3ccccc32)c2ccccc2n1	27%	75%
CCc1nn2c(=O)cc(CNc3ccccc3NC(=O)c3ccccc3)nc2s1	7%	-2%
SMILES	FMDV antiviral	FMDV RLuc
CCOc1ccc(C(=O)Nc2ccccc2N2CCN(C(=O)c3ccccc3)CC2)cc1	6%	14%
COc1ccc(C(=O)Oc2c(C)cc(C(O)(C(F)(F)F)C(F)(F)F)cc2C)cc1	10µM*	8.9µM*
Cc1ccc(S(=O)(=O)NCCc2cccc3cccnc23)cc1C	12%	192%
Cc1cccc(CN2CCN(C(=O)c3n[nH]c(=O)c4ccccc34)CC2)c1	14µM*	u
O=C(NNC(=S)Nc1ccccc1)c1ccc(-c2ccccc2)cc1	165%	25%
C[C@@H]1O[C@@H](O[C@H]2C[C@@H](O)[C@]3(CO)[C@H]4[C@H](O)C[C@]5(C)[C@@H](C6=CC(=O)OC6)CC[C@]5(O)[C@@H]4CC[C@]3(O)C2)[C@H](O)[C@H](O)[C@H]1O	-69%[11.5 µM]	-76%
CCc1nc2ccccc2n1CCCCOc1ccccc1C	11µM*	u
COc1ccc(NS(=O)(=O)c2ccc(-c3cnc(C4CC4)o3)cc2)cc1OC	8.9µM*	-13%
Cc1ccc2c(c1)CCCN2C(=O)c1cnc2c(cnn2C(C)C)c1	13%	11%
Cc1nc(N2CCCC2)ncc1C(=O)NCc1ccc(F)cc1	7%	10%
O=C(Nc1cccnc1)c1ccc(SC(F)(F)F)cc1	112%	-25%
CN(Cc1ccccc1)Cc1nc2c(c(=O)n(C)c(=O)n2C)n1CCc1ccccc1	-14%	5%
CNc1nc2c(c(=O)n(C)c(=O)n2C)n1CC(O)COc1ccc(OC)cc1 (configuration not stated)	u	22µM*
CN(Cc1ccccc1)c1nc2c(c(=O)n(C)c(=O)n2C)n1Cc1ccc(Cl)cc1	1%	-9%
COc1ccc2cc(COC(=O)C3COc4ccccc4O3)ccc2c1 (configuration not stated)	0%	12%
COc1cc(CN2CCC(C(O)(c3ccccc3)c3ccccc3)CC2)ccc1OCc1ccccc1	u	35µM*
COc1ccc(-n2ccnc(NCCc3ccccc3)c2=O)cc1OC	-2%	5%
CCCCCCCCCCCCCCCC[N+](C)(C)Cc1ccccc1	-26%	-14%
Cc1nnc(NC(=O)NCC(O)c2cccc(Cl)c2)s1 (configuration not stated)	31%	17%
Cn1c(=O)c2c(nc(N3CCN(C(=O)c4ccccc4F)CC3)n2Cc2ccccc2)n(C)c1=O	5%	-2%
O=C(Nc1ccc(OC2CCCC2)cc1)c1ccncc1	-25%	5µM*
CC(=O)c1ccc(-n2cccc2)cc1	0%	5%
CN(Cc1cccs1)C(=O)Cc1n[nH]c(=O)c2ccccc12	15%	-1%
CCCCOc1ccc(CNC(=O)c2cc3n(n2)CCCN(Cc2ccc(C)cc2)C3=O)cc1	14µM*	-14%
